Screens (PubChem BioAssay)
HCMV inh: blocks human cytomegalovirus replication; HFF cells, HCMV-luciferase reporter, 72 h; hits give low values; activity change, negative = inhibition, % at 57.5 µM; 410,000 tested, 4.5% active; in the data active = activity change below about -60%; inconclusive = no clear call, values can overlap the other calls; inactive = above about -39%; also: % is scaled to controls: 0 for no effect and ±100 for the full control effect
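Two-dose cell screen: HFF monolayers treated with compounds and infected with luciferase-expressing HCMV at 1 PFU/cell, 72 h at 37C, then lysed for luciferase measurement.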
FMDV antiviral: foot and mouth disease virus antiviral activity; FMDV antiviral cell-based qHTS; Potency, µM (top dose mostly 57.9 µM), inactives show top-dose activity change, negative = inhibition, hits mostly inhibitors; 410,000 tested, 1.2% active; calls by dose curve; tested in HEK293T cells; also: read-out not given here; potency is read from the fitted curve at half-maximal effect; % is scaled to controls: 0 for no effect and ±100 for the full control effect; nearly all actives have a fitted effect of over 45% in size
HCV inh: blocks hepatitis C virus | Huh7.5.1 HCVcc-Cre infection, luciferase reporter, 44 h | 340,000 tested, 3.4% active | Potency, µM (doses to about 41.8 µM), inactives show at the highest dose activity change, negative = inhibition, usual class: inhibitors; also: potency is read from the fitted curve at half-maximal effect; % is scaled to controls: 0 for no effect and ±100 for the full control effect
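Luciferase read-out (15 sec integration) after a 15 min room-temperature substrate step quantifies HCVcc-Cre infection. Cells, 1,000 per well, had compound added 4 h post-plating, then virus at ~0.5 moi, and were cultured 44 h.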
VACV mCherry inh: vaccinia inhibition (mCherry reporter) | Vaccinia virus mCherry reporter infection, fluorescence | Potency, µM (titrated, usually from 36.5 µM), without a hit: at the top dose activity change, negative = inhibition, hits mostly inhibitors | 310,000 tested, 0.63% active | AID 720579; calls by dose curve; tested in A549 cells; also: potency is read from the fitted curve at half-maximal effect; % is scaled to controls: 0 for no effect and ±100 for the full control effect; nearly all actives have a fitted effect of over 35% in size
Vaccinia Venus: vaccinia inhibition (Venus reporter); Potency, µM (series often up to 36.5 µM), without a hit: at the highest dose activity change, negative = inhibition, most hits filed as inhibitors; 330,000 tested, 0.46% active; Vaccinia virus Venus reporter expression, fluorescence; calls by dose curve; tested in A549 cells; also: potency is read from the fitted curve at half-maximal effect; % is scaled to controls: 0 for no effect and ±100 for the full control effect; nearly all actives have a fitted effect of over 30% in size
HCV confirm: HCV inhibition, cherry-pick confirmation; 640 tested, 78% active; Potency, µM (top dose mostly 41.8 µM), for the others: at the highest dose activity, negative = inhibition, hits mostly inhibitors; shares compounds with HCV inh; HCVcc-Cre infectious virus cell assay, luciferase, inhibition; also: potency is read from the fitted curve at half-maximal effect; nearly all actives have a fitted effect of over 80% in size
HCV host tox: toxic to HCV host cells, flagging false HCV inhibitors; shares compounds with HCV inh; HCV host cell line cytotoxicity counterscreen; Potency, µM (series often up to 41.8 µM), inactives show top-dose activity change, negative = cytotoxicity, usual class: inhibitors; 640 tested, 22% active;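 also: potency is read from the fitted curve at half-maximal effect; 44 h compound exposure; % is scaled to controls: 0 for no effect and ±100 for the full control effect; nearly all actives have a fitted effect of over 55% in size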
An asterisk follows results filed as active; i = inactive; ? = inconclusive; · = not tested or not shown; [ ] = dose if it differs, or a comment. An excerpt weighted towards active compounds, which were near 7.3% of everything screened. Unless noted, calls follow the shape of the dose curve; as a rule, active = well fitted curve in the direction sought with a large enough effect; inconclusive = small, poorly fitted or top-dose-only effect, or another doubt; inactive = no such curve, though single readings can be large; an effect the other way counts as inactive or inconclusive.

SMILES | HCMV inh | FMDV antiviral | HCV inh | VACV mCherry inh | Vaccinia Venus | HCV confirm | HCV host tox
COc1ccccc1CN1CC(C(=O)NCc2cc(F)ccc2C)CCC1=O (configuration not stated) | 31 | 30% | -17% | -6% | -9% | · | ·
O=C(NC1(C(F)(F)F)Oc2ccccc2O1)N1CCC2(CC1)OCCO2 | 41 | 7% | ? | ? | -21% | ? | ?
O=C(Nc1cc(Cl)ccc1Cl)c1cc([N+](=O)[O-])cc(Br)c1O | · | · | · | -9% | -22% | · | ·
CCCn1c2ccccc2c2cnn(CC(=O)N3CCN(c4ccccc4)CC3)c(=O)c21 | -18 | -11% | · | -7% | -13% | · | ·
COc1cc(CCC(O)CC(=O)CCc2ccccc2)ccc1O (configuration not stated) | 3 | -9% | 1.1µM* | 6% | 4% | -23% | 33%
Cn1c(SCC(=O)NCC2CCCO2)ncc(C(=O)Nc2ccccc2)c1=O (configuration not stated) | -2 | ? | 5µM* | -12% | -4% | 9% | 39%
CCc1ccc(NC(=O)Cn2cc(S(=O)(=O)c3ccc(F)cc3)c(=O)c3cc(OC)ccc32)cc1 | -7 | -10% | · | ? | -20% | · | ·
CCN1CCN(S(=O)(=O)c2cc(OCC(=O)NC3CCCCC3)c(C)cc2Cl)CC1 | -65* | ? | 7.1µM* | · | · | 4µM* | 7µM*
CCCCOC(=O)c1ccc(NC(=O)Cc2coc3ccc(C(C)C)cc23)cc1 | -11 | -26% | · | -7% | -3% | · | ·
COc1ccc(NC(=O)COC(=O)c2c3c(nc4ccccc24)CCCC3)cc1Cl | ? | ? | 4.5µM* | ? | ? | 5µM* | 31µM*
Cc1ccc(-n2c(-c3ccc(Br)cc3)c[n+]3c2CCc2ccc4cccnc4c2-3)cc1 | -104* | 1.1µM* | 2.5µM* | · | · | 6.3µM* | 14µM*
CC(=O)OCC1=C(C(=O)O)N2C(=O)[C@@H](NC(=O)Cc3ccccc3)[C@H]2SC1 | -19 | ? | 16% | 28% | 3% | · | ·
Cc1ccc(NC(=O)CCC2CC(C)(C)OC2=O)cc1 (configuration not stated) | 0 | -1% | 4µM* | -5% | -10% | 1% | -2%
COc1cccc(-c2n[nH]c3ccnc(-c4cccc(C(C)=O)c4)c23)c1 | -21 | · | · | · | · | · | ·
COc1ccc(Cc2nc3ccc(C(=O)N(C)CCCN4CCOCC4)cc3o2)cc1 | -39 | -12% | -16% | · | · | · | ·
O=C(Nc1cccc(C(=O)N2CCCCC2)c1)C1CCC1 | 9 | -18% | 4% | -13% | 3% | · | ·
COC(=O)C1=C(C)N(Cc2ccc(C(F)(F)F)cc2)C(=NCc2ccc3c(c2)OCO3)NC1c1cccc(Cl)c1 (configuration not stated) | -100* | · | · | · | · | · | ·
Clc1ccc2nc(-c3ccc(Br)s3)cn2c1 | 6 | -18% | ? | · | · | 6.3µM* | ?
Cn1c(=O)c2c(nc(Oc3cccc(Br)c3)n2C)n(C)c1=O | -10 | -10% | 23% | · | · | · | ·
COc1cc(OC)c(NC(=O)Nc2ccc(OC)c(OC)c2)cc1Cl | -29 | 4% | 2.5µM* | i | -14% | -21% | -25%
COc1cc(NC(=O)c2ccccc2F)c(OC)cc1NC(=O)CN1CCOCC1 | 6 | 38% | ? | -12% | -12% | ? | 11%
COc1ccc(-c2nc3cnc(Oc4cccc(Cl)c4)nc3n(CCC#N)c2=O)cc1 | · | 6% | · | · | · | · | ·
CCOC(=O)C1=C(C)N=c2s/c(=C/c3ccco3)c(=O)n2C1c1cccc(OC)c1 (configuration not stated) | · | -27% | ? | · | 6% | ? | 39%
Cc1cccc(Cn2c(NCCO)nc3c2c(=O)n(C)c(=O)n3C)c1 | -75* | ? | 1.8µM* | ? | ? | 4µM* | 2.5µM*
O=C(N/N=C/c1ccc[nH]1)c1ccc(Cl)cc1 | ? | 56% | 5µM* | -8% | -8% | 14µM* | 14µM*
SMILES | HCMV inh | FMDV antiviral | HCV inh | VACV mCherry inh | Vaccinia Venus | HCV confirm | HCV host tox
COc1ccc(CN(C)C2c3ccccc3-c3ccccc32)cc1 | ? | -7% | -3% | -14% | -19% | · | ·
O=S(=O)(Nc1ccc2c(c1)nc1n2CCN(Cc2ccccc2)C1)c1ccc(F)cc1 | -21 | 10% | ? | · | · | · | ·
O=C(Nc1ccc(Cl)c(Cl)c1)Nc1nnc(CC2=CCCCC2)s1 | ? | ? | 2.8µM* | · | · | 7µM* | 7.9µM*
O=C(CCSc1ccccc1)NCC1CCCO1 (configuration not stated) | -18 | 35% | 15% | -9% | -6% | · | ·
COc1cc(C(=O)Nc2cccc(NC(=O)c3cccs3)c2)cc(OC)c1OC | 33 | 11% | ? | · | · | 13µM* | 72%
COc1cc(OC)c(NC(=O)c2cccc(F)c2)cc1Cl | 8 | 6% | ? | -11% | -3% | ? | 35%
CCCCn1c(=N)n(CC(O)COc2cccc(C)c2)c2ccccc21 (configuration not stated) | -63* | ? | 8.9µM* | · | · | 14µM* | ?
CCOc1nc(-c2ccccc2O)nc2ccccc12 | 4 | · | ? | -8% | 0% | 6.3µM* | 0.89µM*
Cc1cccc2c1-c1sc(C(=O)NCCCN3CCC(C)CC3)cc1CO2 | ? | -11% | 5µM* | · | · | 25µM* | -5%
CCOC(=O)C1CCN(C(=O)C2COc3ccccc3O2)CC1 (configuration not stated) | -9 | 23% | 13% | -3% | -9% | · | ·
CC[C@](N)(CCC(=O)O)C(=O)O | · | -1% | · | i | -11% | · | ·
O=C(Nc1cccc(F)c1)N1CCCC2(CCN(S(=O)(=O)c3ccccc3)CC2)C1 | · | -3% | · | · | · | · | ·
O=c1c(-c2ccc(O)cc2)coc2cc(O)cc(O)c12 | 72 | 30% | 0.89µM* | 11µM* | ? | -7% | -4%
Cc1nonc1NC(=O)CSc1nc2ccccc2[nH]1 | -4 | 0% | 10% | i | 0% | · | ·
CC(C)NC1CCC(Nc2ccnc3cc(Cl)ccc23)CC1 (configuration not stated) | ? | -32% | 2.8µM* | -7% | -21% | 4µM* | -72%
COc1cc(Cl)c(C)cc1NC(=O)CSc1cc(Cl)ccc1Cl | 92 | -13% | ? | -12% | -9% | 11µM* | -28%
O=C(Nc1ccc([N+](=O)[O-])cc1)Nc1ccc(OC(F)F)c(Cl)c1 | -101* | 25µM* | ? | ? | 8.9µM* | 7µM* | 8.9µM*
Cc1ccc(CCNC(=O)CCCn2c(=O)c3ccccc3n(Cc3ccccc3C)c2=O)cc1 | -13 | -15% | · | -15% | -9% | · | ·
CCCN1CNc2c(c(=O)[nH]c(=S)n2CCc2ccc(C)cc2C)C1 | · | · | · | i | -12% | · | ·
